Laboratory results: ChEMBL document CHEMBL3988442, “University of Dundee, Small-Polar-MMV Screening Library” (2021)
Out of some 48,000 compounds screened, about 13,000 (27%) showed an effect of 50% or more. Some of the results follow.

system: Wolbachia pipientis; test: Anti-Wolbachia Cell-Based Screen; format: functional; set-up: scale not given: in the data most compounds retested in dose-response had high values; conditions: 5 µM

Going from `COC(C(=O)N1CCCN(Cc2cscn2)CC1)c1ccccc1` (configuration not stated) to `COc1ccsc1C(=O)N1CCCN(Cc2cscn2)CC1`, the “Percent Effect” value rises from -16.29% to 127%.

Going from `Cc1nc(CN2CCN(C(=O)c3ccn(C)c(=O)c3)CC2)cs1` to `Cc1nc(CN2CCN(C(=O)c3sccc3C)CC2)cs1`, the “Percent Effect” value rises from 11.68% to 154.8%.

Going from `CCc1ccsc1C(=O)N1CCCN(Cc2cscn2)CC1` to `Cc1ccsc1C(=O)N1CCCN(Cc2cscn2)CC1`, the “Percent Effect” value falls from 140.3% to 92.98%.

Going from `COCC1CCN(S(=O)(=O)N2C[C@@H](C)[C@@](C)(O)C2)CC1` to `Cn1cc(N2C[C@@H]3CN(S(=O)(=O)C4CC4)C[C@@H]3C2=O)cn1`, the “Percent Effect” value falls from 1.126% to -1.09%.

Going from `CN(Cc1cn2c(n1)CN(Cc1ccsc1)CC2)Cc1ccco1.O=C(O)C(F)(F)F.O=C(O)C(F)(F)F` to `CC(C)c1ccc(O)c(C(=O)N2CCN(Cc3cscn3)CC2)c1`, the “Percent Effect” value rises from -7.727% to -2.44%.

Going from `CSc1cccc(CNC(=O)C2CC(=O)N(C3CC3)C2)c1` (configuration not stated) to `O=C(NCc1ccccc1)N1C[C@H]2C[C@H](C(=O)N3CCCC3)[C@@H](C1)O2`, the “Percent Effect” value rises from -14.89% to 8.283%.

Compared with `COc1cccc(COC(C)C(=O)N(C)Cc2nnc3n2CCC3)c1` (configuration not stated), `CC(C)[C@H]1COC(=O)N1Cc1nnc(-c2ccccc2)o1` is lower in “Percent Effect” value: -2.392% for the first, -6.799% for the second.

First: Cc1cc(CNc2cc(-c3ccoc3C)nn2CCO)c(C)o1
Second: Cc1cccc(N(C)Cc2nc3c(cnn3C)c(=O)[nH]2)c1C
The “Percent Effect” value of the first is lower: -24.32% for the first, -8.766% for the second.

Compared with `Cc1nc(CN2CCCN(C(=O)c3sccc3C#N)CC2)cs1`, `N#Cc1ccsc1C(=O)N1CCCN(Cc2cscn2)CC1` is lower in “Percent Effect” value: 111.7% for the first, 105.7% for the second.

Compared with `CCn1cc(CN2CCCN(C(=O)c3sccc3C#N)CC2)cn1`, `CCn1ccnc1CN1CCCN(C(=O)c2sccc2C#N)CC1` is higher in “Percent Effect” value: -3.745% for the first, 2.639% for the second.

Going from `Cc1ccsc1C(=O)N1CCN(Cc2cscn2)CC1` to `CC(C)c1ccsc1C(=O)N1CCCN(Cc2cscn2)CC1`, the “Percent Effect” value falls from 118.4% to 10.39%.

Going from `Cc1nc(CN2CCCN(C(=O)C3(C#N)CCCCC3)CC2)cs1` to `N#CC1(C(=O)N2CCN(Cc3cscn3)CC2)CCCC1`, the “Percent Effect” value falls from -0.8463% to -7.08%.

Going from `N[C@H]1CN(C(=O)c2ccc(Cl)cc2O)C[C@@H]1C1CC1` to `CNC(=O)[C@H]1C[C@@H]2CN(C(=O)Nc3ccc(F)cc3)C[C@H]1O2`, the “Percent Effect” value falls from -2.238% to -4.608%.

First: CC(NCCn1cccn1)c1ccccc1Cl (configuration not stated)
Second: Cc1cnn(CC(C)NCc2ccc(S(C)(=O)=O)cc2)c1 (configuration not stated)
The “Percent Effect” value of the first is higher: 12.43% for the first, 4.95% for the second.

Going from `CN1CCN(C(=O)C[C@@H]2COC[C@H]3CN(c4ccncn4)C[C@@H]23)CC1` to `O=C(NCCc1ccccc1)N1C[C@H]2C[C@H](C(=O)N3CCCC3)[C@@H](C1)O2`, the “Percent Effect” value rises from -4.365% to -4.163%.

Compared with `O=C(Nc1ccccc1)N1C[C@@H]2OCCN(C(=O)c3ccco3)[C@@H]2C1`, `O=C(Nc1ccccc1)N1C[C@H]2C[C@H](C(=O)N3CCOCC3)[C@@H](C1)O2` is higher in “Percent Effect” value: 7.532% for the first, 114.8% for the second.

Going from `O=C(Nc1ccc(F)cc1)N1C[C@H]2C[C@H](C(=O)N3CCOCC3)[C@@H](C1)O2` to `O=C(Nc1ccc(F)cc1)N1C[C@H]2C[C@H](C(=O)N3CCCC3)[C@@H](C1)O2`, the “Percent Effect” value rises from 1.969% to 125.2%.

Compared with `CCc1ccc(NC(=O)N2C[C@H]3C[C@H](C(=O)N4CCCC4)[C@@H](C2)O3)cc1`, `O=C(Nc1ccccc1)N1C[C@H]2C[C@H](C(=O)N3CCCC3)[C@@H](C1)O2` is lower in “Percent Effect” value: 103.5% for the first, 100.5% for the second.

Compared with `CNC(=O)N1C[C@H]2C[C@H](C(=O)Nc3ccccc3)[C@@H](C1)O2`, `CCC(=O)NCC(=O)NC(Cc1ccccc1)c1sccc1C` (configuration not stated) is higher in “Percent Effect” value: -3.507% for the first, 6.747% for the second.

Compared with `O=C1CC2(CCN(Cc3ccc(-c4ccn[nH]4)s3)CC2)CN1`, `Cn1ncc(N2CCN(Cc3ccc(S(C)(=O)=O)cc3)CC2)cc1=O` is lower in “Percent Effect” value: -9.036% for the first, -9.751% for the second.

Compared with `CCc1noc(C(C)N2CCC(NS(=O)(=O)c3cccs3)CC2)n1` (configuration not stated), `COC(=O)[C@@H](Nc1nc(C2CCCC2)nc2c1cnn2C)[C@@H](C)O` is lower in “Percent Effect” value: -6.324% for the first, -8.342% for the second.

Going from `CCOC(=O)CC(C)Nc1nc(C(C)(C)C)nc2c1cnn2C` (configuration not stated) to `CC(C)[C@H](Nc1nc(C2CCCC2)nc2c1cnn2C)C(N)=O`, the “Percent Effect” value rises from -7.754% to -0.02427%.

Compared with `CN(C)C(=O)c1cc(-c2ccc(S(C)(=O)=O)cc2)c2cnn(C)c2n1`, `CC(C)NC(=O)c1cc(-c2ccc(S(C)(=O)=O)cc2)c2cnn(C)c2n1` is higher in “Percent Effect” value: 108.3% for the first, 110.4% for the second.

`CC(C)NC(=O)c1cc(-c2ccc(S(C)(=O)=O)cc2)nc2c1cnn2C` was tested, and the “Percent Effect” value was 95.41%.
